Cruzain inh Det = blocks cruzain activity in presence of Triton detergent; Potency, µM, actives largely listed as inhibitors; P25779; AID 1478; purified cruzain, Z-FR-AMC fluorescence, 0.01% Triton; hit rate 0.43% among 200,000; also: nearly all actives have a fitted effect of over 40% in size
Target sequence (P25779 123-467 limits assumed): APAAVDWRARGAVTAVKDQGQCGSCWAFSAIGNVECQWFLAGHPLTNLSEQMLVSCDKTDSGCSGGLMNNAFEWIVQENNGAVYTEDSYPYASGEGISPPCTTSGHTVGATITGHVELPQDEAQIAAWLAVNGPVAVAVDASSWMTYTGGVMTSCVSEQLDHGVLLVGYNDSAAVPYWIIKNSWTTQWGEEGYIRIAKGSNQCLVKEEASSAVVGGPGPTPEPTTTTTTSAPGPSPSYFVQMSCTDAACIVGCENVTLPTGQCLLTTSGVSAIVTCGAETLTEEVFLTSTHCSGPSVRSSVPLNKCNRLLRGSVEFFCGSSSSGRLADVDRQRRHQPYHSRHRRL
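Detergent-containing run (0.01% Triton X-100) in acetate buffer pH 5.5 with 5 mM DTT: enzyme at 1.5 nM final, 15 min compound preincubation at room temperature, then 2 uM Z-FR-AMC substrate. Activity taken as 60 s fluorescence increase at 360/450 nm.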
Cruzain inh noDet = cruzain (T. cruzi) inhibition without detergent. P25779. hit rate 2.3% among 200,000. purified cruzain, Z-FR-AMC fluorescence, no detergent. Potency, µM, usual class: inhibitors; also: nearly all actives have a fitted effect of over 40% in size
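Detergent-free condition (0.00005% Triton X-100) in acetate buffer pH 5.5 with DTT. 1.5 nM enzyme and compound were pre-mixed 15 min, then 2 uM Z-FR-AMC substrate added; reaction progress from fluorescence change between first and third reads (60 s).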
A number is an active result; 0 = inactive; ? = inconclusive; ! = not active in a repeat. Only some compounds are listed: those with a hit (about 2.4% of all), similar ones and a draw of the others. Calls follow the shape of the dose curve; as a rule, active = well fitted curve in the direction sought with a large enough effect; inconclusive = small, poorly fitted or top-dose-only effect, or another doubt; inactive = no such curve, though single readings can be large; an effect the other way counts as inactive or inconclusive.

SMILES	Cruzain inh Det	Cruzain inh noDet
Cc1ccc(NC2=C(C(=O)c3ccccc3)N(C)S(=O)(=O)c3ccccc32)cc1	0	20µM
Clc1ccc(-c2nnc(SCc3nc4ccccc4[nH]3)o2)c(Cl)c1	6.3µM	0
C[C@]12C=CC(=O)C=C1CCC1C2C(=O)C[C@]2(C)C1CC[C@]2(O)C(=O)CO (some centres not stated)	0	0
COc1ccc(NS(=O)(=O)c2cc(NC(=O)/C=C/c3cc(OC)ccc3OC)ccc2N2CCCCC2)cc1	0	6.31µM
Cc1ccc2nc(-c3ccc(NC(=O)COC(=O)c4cncc(Br)c4)cc3)sc2c1	0	6.3µM
Cc1ccc(-c2cc(-c3ccccc3)c3c(N)c(S(C)(=O)=O)sc3n2)cc1	0	?
CCc1nnc(NC(=O)CSc2nnc(-c3ccoc3C)n2CC(C)C)s1	0	0
Cc1ccc(NC(=O)Cn2c(=O)n(Cc3nc(-c4ccccc4)no3)c(=O)c3cc4c(cc32)OCO4)cc1F	0	13µM
CC(C)(C)OC(=O)N[C@@H](Cc1ccccc1)c1nnc(SCC(=O)c2ccc(Cl)cc2)o1	0	?
COc1c(Cl)cc(C(=O)Nc2cccc(-c3nc4ccccc4[nH]3)c2)cc1Cl	0	?
Cc1nc(N)sc1-c1csc(Nc2ccccc2)n1	25µM	13µM
CCn1c2ccccc2c2cc(NC(=O)CSc3nnc(-c4ccccc4)o3)ccc21	0	20µM
CC(C)(C)C(=O)Nc1nc2c(s1)COc1ccccc1-2	0	0
COc1ccc(NC(=O)C2=CC(c3ccc4c(c3)OCO4)=NS(=O)(=O)N2C)cc1	0	?
Cc1cccc(Oc2sc(C(=O)c3ccccc3)c(N)c2C#N)c1	0	0
Cc1nc(NNC(=O)c2ccc(Cl)cc2Cl)cc(-c2ccccc2)n1	0	0
CC1Cc2ccccc2N1c1ncnc2c1nnn2Cc1ccccc1 (configuration not stated)	0	?
CCCC12C(=O)C(C)(C(c3ccccc3)=C1c1ccccc1)C1C(=O)N(c3ccc(C)cc3)C(=O)C12 (configuration not stated)	0	20µM
O=C(NCc1ccccc1)C12CN(Cc3ccccc3)CC1C(c1cccc([N+](=O)[O-])c1)=NO2 (configuration not stated)	0	0
CC1(O)/C=C\C=C(\CO)C2CC(C)(C)C2(O)CC1 (configuration not stated)	0	0
O=S(=O)(c1ccccc1)N1CCN(c2nc(-c3cccs3)nc3ccccc23)CC1	0	15.8µM
Cc1cc(C)cc(OCCSc2nc3ccc(NC(=O)c4cccs4)cc3s2)c1	0	20µM
COc1ccc(N2C(=O)CCSC23C(=O)N(Cc2ccc(F)cc2)c2ccccc23)cc1 (configuration not stated)	0	0
O=C1CS(=O)(=O)C2(C(=O)Nc3ccccc32)N1c1cccc(Cl)c1 (configuration not stated)	0	0
COc1ccc2cnn(-c3ccc(C)cc3)c(=O)c2c1OC	0	0
SMILES	Cruzain inh Det	Cruzain inh noDet
COc1cccc(CNc2nc(SC)ncc2CO)c1	0	0
Cc1nc(C)c(CCNC(=O)c2ccccc2)s1	28µM	?
Cc1ccc(C)c(N(CC(=O)NCc2ccc3c(c2)OCO3)C(=O)CCC(=O)Nc2ccccn2)c1	0	0
O=C(O)C(Cc1ccccc1)N1C(=O)/C(=C/c2ccccc2)SC1=S (configuration not stated)	0	0
CCc1ccc2[nH]c(O)c(N=Nc3nc(-c4ccccc4)cs3)c2c1	0	20µM
O=C(c1ccc(COc2ccc(F)cc2)o1)n1cc(Br)cn1	14.1µM	?
NC12CC3CC(C1)CC(O)(C3)C2	0	0
COc1ccccc1N1CCN(C(=O)c2cc3c(=O)oc4ccccc4c3s2)CC1	0	0
Cc1cc(C)c(NC(=O)Cn2c(=O)n(Cc3ccc(C(=O)NCc4ccc5c(c4)OCO5)cc3)c(=O)c3ccccc32)c(C)c1	0	0
CC(=O)Nc1ccc(S(=O)(=O)NCc2ccc3c(c2)cc(C)n3C)cc1	0	0
CCc1ccc(C2C(C#N)=C(N)SC(N)=C2C#N)s1	0	16µM
CN(C)S(=O)(=O)c1cccc(NC(=O)COC(=O)c2cc(-c3cccc(Br)c3)nc3ccccc23)c1	0	10µM
COc1ccc(C(=O)/C=C/c2ccc(C)cc2)c(OC(=O)c2ccc([N+](=O)[O-])cc2)c1	0	?
CCOc1ccc(C(=O)Nc2cccc(NC(=O)c3ccc(C(C)(C)C)cc3)c2)cc1Br	0	7.94µM
CS(=O)(=O)N1CCN(c2ccccc2NC(=O)c2ccc(Cl)cc2)CC1	0	0
COC(=O)/C=C1\SC(=NC(=O)c2cccc(Cl)c2)NC1=O	14µM	0
Cc1cc(C(=O)CSc2nnc(-c3ccco3)o2)c(C)n1CC1COc2ccccc2O1 (configuration not stated)	0	?
Cc1cnn(C(=S)NCc2ccc(Cl)cc2)c1	0	0
c1ccc(C2c3c(ccc4ccccc34)Oc3ncn4nc(-c5ccco5)nc4c32)cc1 (configuration not stated)	0	3.2µM
COc1ccccc1N1CCN(C(=O)CSc2nnc3c4ccccc4n(CC(=O)O)c3n2)CC1	0	?
CC1=C(/C=C/C(C)=C/C=C/C(C)=C/C(=O)Nc2ccc(O)cc2)C(C)(C)CCC1	0	16µM!
COc1cc(NC(=S)NCCC(c2ccccc2)c2ccccc2)cc(OC)c1	0	32µM
CCN(CC)/C(=N/O)NC(=O)NS(=O)(=O)c1ccc(C)cc1	0	0
O=C(c1cccc([N+](=O)[O-])c1)N1CCN(c2ccc(Cl)cc2)CC1	0	0
CCOC(=O)CSc1nc(C)cc(=O)[nH]1	0	0
SMILES	Cruzain inh Det	Cruzain inh noDet
Cc1ccc(CSc2ncc(Cl)c(C(=O)Oc3ccccc3F)n2)cc1	0	0
CN1CCN(C(=S)c2ccc(Cl)cc2)CC1	0	0
COc1cccc(NC(=O)Cn2c(=O)n(Cc3ccc(C(=O)NCc4ccc(C)cc4)cc3)c(=O)c3ccccc32)c1	0	12.6µM
Cc1ccc(NC(=O)C2C3CCCC2C3c2ccccc2)cc1C (configuration not stated)	0	0
CC(C)Oc1cccc(C(=O)Nc2ccc(Br)cc2F)c1	0	0
Cc1ccc(-c2nc3ccccc3o2)cc1NC(=S)NC(=O)c1cccs1	0	?
CCOC(=O)c1ccccc1NC(=O)c1cc(S(=O)(=O)N2CCOCC2)ccc1F	0	?
Cc1ccc(NC(=O)CSc2nnc(CN3CCOCC3)n2-c2ccccc2)cc1	0	?
COC(=O)c1ccc(-c2nc3ccc(C)cc3o2)cc1	0	0
Cc1cc(C(=O)N/N=C/c2c[nH]c3ccccc23)c(C)o1	0	0
CCN(c1ccccc1)S(=O)(=O)c1ccc(Cl)c(NC(=O)COC(=O)c2ccc(Cl)c(N)c2)c1	0	25.1µM
O=C(Nc1ccccc1)C1CCN(S(=O)(=O)c2ccc3c(c2)CCCN3C(=O)C2CCC2)CC1	0	0
O=C(Cn1c(=O)n(Cc2ccc3c(c2)OCO3)c(=O)c2ccccc21)Nc1cccc(Cl)c1	0	0
O=C(O)c1ccc(NC(=S)NC(NC(=O)c2ccco2)C(Cl)(Cl)Cl)cc1 (configuration not stated)	0	0
Cc1ccc(OCCNC(=O)c2ccco2)cc1C	0	0
CS(=O)(=O)c1ccc2nc(NC(=O)c3cccc(NS(=O)(=O)c4ccc(F)c(F)c4)c3)sc2c1	0	0
O=C(Nc1ccc(N2CCCCC2)cc1)c1ccc(F)cc1	0	25µM
O=C(CSc1nc2cc(Cl)ccc2c(=O)n1Cc1ccco1)Nc1ccc(S(=O)(=O)N2CCOCC2)cc1	0	?
CCOc1ccc(NC(=O)Cn2cc(S(=O)(=O)N3CCN(c4ccccc4F)CC3)c3ccccc3c2=O)cc1	0	16µM
CN(C)c1ccc(C(=O)c2ccc(N(C)C)cc2)cc1	0	0
O=C1c2cccc(O)c2C(=O)c2c(O[C@@H]3O[C@H](CO)[C@@H](O)[C@H](O)[C@@H]3O)cccc21	0	0
O=[N+]([O-])c1cc(S(=O)(=O)c2ccc(N3CCCCC3)c([N+](=O)[O-])c2)ccc1N1CCCCC1	0	7.94µM
O=C(COc1cccc(F)c1)N[C@@H](Cc1ccccc1)c1nc2ccccc2[nH]1	13µM	0
CS(=O)(=O)Nc1nnc(SCC(=O)Nc2cccc([N+](=O)[O-])c2)s1	0	0
COc1ccc(Cl)cc1NC(=O)C/C(C)=N/NC(=O)CC#N	0	0

Compound activity (PubChem BioAssay)
